This is an account of results in the supplement of paper PMC8728848.

Common to all, as to experiment: glycan array binding signal (z-score within array); higher = stronger binding
Experiment [1] relates to GlcNAc(b1-4)[GlcNAc(b1-6)]GalNAc. The following applies: glycan notation: IUPAC condensed, linker removed. In outline: (§1)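 Negative Z-scores can be read as non-binding. The Z-score is calculated within each array and then averaged across arrays of one protein sequence at different concentrations or buffers and across linkers. Arrays, 3228 in all, were curated from the Consortium for Functional Glycomics database and kept only where the protein sequence was available.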

Experiment [2] deals with GlcNAc(b1-3)[GlcNAc(b1-4)][GlcNAc(b1-6)]GlcNAc. The settings on record: glycan notation: IUPAC condensed, linker removed. In outline:
as §1

The test system of experiment [3] is GlcNAc(b1-3)Gal(b1-4)GlcNAc. The settings on record: glycan notation: IUPAC condensed, linker removed. In outline:
as §1

A further experiment deals with GlcNAc(b1-3)Gal. The settings on record: glycan notation: IUPAC condensed, linker removed. In outline: as §1
Experiment [4] has as its system GlcNAc(b1-4)GlcNAc(b1-4)GlcNAc(b1-4)GlcNAc(b1-4)GlcNAc. The settings on record: glycan notation: IUPAC condensed, linker removed. The method, boiled down:
as §1

Experiment [5] relates to GlcNAc(b1-3)Gal(b1-4)GlcNAc(b1-3)Gal(b1-4)GlcNAc(b1-2)Man(a1-3)[GlcNAc(b1-3)Gal(b1-4)GlcNAc(b1-3)Gal(b1-4)GlcNAc(b1-2)Man(a1-6)]Man(b1-4)GlcNAc(b1-4)[Fuc(a1-6)]GlcNAc. The following applies: glycan notation: IUPAC condensed, linker removed. The method, boiled down: as §1
The test system of experiment [6] is GlcNAc(b1-3)Gal(b1-4)GlcNAc(b1-3)Gal(b1-4)GlcNAc(b1-2)[GlcNAc(b1-3)Gal(b1-4)GlcNAc(b1-3)Gal(b1-4)GlcNAc(b1-6)]Man(a1-6)[GlcNAc(b1-3)Gal(b1-4)GlcNAc(b1-3)Gal(b1-4)GlcNAc(b1-2)Man(a1-3)]Man(b1-4)GlcNAc(b1-4)[Fuc(a1-6)]GlcNAc. The settings on record: glycan notation: IUPAC condensed, linker removed. The method, boiled down: as §1
Experiment [7] concerns GlcNAc(b1-3)Gal(b1-4)GlcNAc(b1-3)Gal(b1-4)GlcNAc(b1-3)Gal(b1-4)GlcNAc(b1-2)Man(a1-3)[GlcNAc(b1-3)Gal(b1-4)GlcNAc(b1-3)Gal(b1-4)GlcNAc(b1-3)Gal(b1-4)GlcNAc(b1-2)Man(a1-6)]Man(b1-4)GlcNAc(b1-4)GlcNAc. The settings on record: glycan notation: IUPAC condensed, linker removed. In outline:
as §1

For experiment [8], the system named is GlcNAc(b1-3)Gal(b1-4)GlcNAc(b1-3)Gal(b1-4)GlcNAc(b1-3)Gal(b1-4)GlcNAc(b1-2)[GlcNAc(b1-3)Gal(b1-4)GlcNAc(b1-3)Gal(b1-4)GlcNAc(b1-3)Gal(b1-4)GlcNAc(b1-6)]Man(a1-6)[GlcNAc(b1-3)Gal(b1-4)GlcNAc(b1-3)Gal(b1-4)GlcNAc(b1-3)Gal(b1-4)GlcNAc(b1-2)Man(a1-3)]Man(b1-4)GlcNAc(b1-4)[Fuc(a1-6)]GlcNAc. The settings on record: glycan notation: IUPAC condensed, linker removed. In outline: as §1

Experiment [9] has as its system GlcNAc(b1-4)GlcNAc(b1-4)GlcNAc(b1-4)GlcNAc(b1-4)GlcNAc(b1-4)GlcNAc. The following applies: glycan notation: IUPAC condensed, linker removed. In outline:
as §1

The test system of a further experiment is Kdn(a2-3)Gal(b1-3)GlcNAc. The settings on record: glycan notation: IUPAC condensed, linker removed. The method, boiled down:
as §1

For experiment [10], the system named is GlcNAc(b1-3)[GlcNAc(b1-6)]Gal(b1-4)GlcNAc. The settings on record: glycan notation: IUPAC condensed, linker removed. The method, boiled down:
as §1

In another experiment the test system is GlcNAc(b1-6)GalNAc. The following applies: glycan notation: IUPAC condensed, linker removed. The method, boiled down: as §1
Experiment [11] concerns GlcNAc(b1-3)Gal(b1-4)GlcNAc(b1-3)Gal(b1-4)GlcNAc. The settings on record: glycan notation: IUPAC condensed, linker removed. In outline:
as §1

For experiment [12], the system named is GlcNAc(b1-3)Gal(b1-4)GlcNAc(b1-3)Gal(b1-4)GlcNAc(b1-3)Gal(b1-4)GlcNAc(b1-2)Man(a1-3)[GlcNAc(b1-3)Gal(b1-4)GlcNAc(b1-3)Gal(b1-4)GlcNAc(b1-3)Gal(b1-4)GlcNAc(b1-2)Man(a1-6)]Man(b1-4)GlcNAc(b1-4)[Fuc(a1-6)]GlcNAc. The settings on record: glycan notation: IUPAC condensed, linker removed. The method, boiled down:
as §1

The test system of experiment [13] is GlcNAc(b1-3)Gal(b1-4)GlcNAc(b1-3)Gal(b1-4)GlcNAc(b1-3)Gal(b1-4)GlcNAc(b1-3)Gal(b1-4)GlcNAc(b1-2)Man(a1-3)[GlcNAc(b1-3)Gal(b1-4)GlcNAc(b1-3)Gal(b1-4)GlcNAc(b1-3)Gal(b1-4)GlcNAc(b1-3)Gal(b1-4)GlcNAc(b1-2)Man(a1-6)]Man(b1-4)GlcNAc(b1-4)GlcNAc. The settings on record: glycan notation: IUPAC condensed, linker removed; mutation: R125K. The method, boiled down: as §1

A further experiment has as its system GlcNAc3Prop(b1-4)GlcNAc. The following applies: glycan notation: IUPAC condensed, linker removed. The method, boiled down:
as §1

In experiment [14] the test system is GlcNAc(b1-6)Gal(b1-4)GlcNAc. The following applies: glycan notation: IUPAC condensed, linker removed. In outline:
as §1

In experiment [15] the test system is GlcNAc6S(b1-3)Gal(b1-4)GlcNAc. The settings on record: glycan notation: IUPAC condensed, linker removed. In outline: as §1
The next experiment deals with GlcNAc(b1-3)Gal(b1-4)Glc. The following applies: glycan notation: IUPAC condensed, linker removed. The method, boiled down:
as §1

The full list was thinned out, with the strongest signals kept by preference.

Chain of PILRb (Mus musculus), Q2YSF2 (Q2YSF2 entry or part of it): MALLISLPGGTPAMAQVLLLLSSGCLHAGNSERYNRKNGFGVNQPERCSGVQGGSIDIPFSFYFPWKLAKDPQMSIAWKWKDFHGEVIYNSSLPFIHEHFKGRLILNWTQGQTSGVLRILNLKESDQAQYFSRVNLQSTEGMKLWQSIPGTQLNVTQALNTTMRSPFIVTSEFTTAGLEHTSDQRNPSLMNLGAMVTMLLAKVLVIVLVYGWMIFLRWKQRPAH
Chain of PILRa (Mus musculus), Q2YSF3 (Q2YSF3 entry or part of it): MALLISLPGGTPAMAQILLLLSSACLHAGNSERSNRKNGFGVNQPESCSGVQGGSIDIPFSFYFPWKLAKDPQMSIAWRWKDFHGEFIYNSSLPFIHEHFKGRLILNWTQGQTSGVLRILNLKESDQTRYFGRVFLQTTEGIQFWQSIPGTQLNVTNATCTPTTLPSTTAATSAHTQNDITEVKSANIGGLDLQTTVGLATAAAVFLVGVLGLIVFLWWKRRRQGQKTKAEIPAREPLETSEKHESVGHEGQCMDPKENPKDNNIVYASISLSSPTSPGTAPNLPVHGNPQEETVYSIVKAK
Chain of CHI3L1 (Homo sapiens), P36222 (P36222 whole entry): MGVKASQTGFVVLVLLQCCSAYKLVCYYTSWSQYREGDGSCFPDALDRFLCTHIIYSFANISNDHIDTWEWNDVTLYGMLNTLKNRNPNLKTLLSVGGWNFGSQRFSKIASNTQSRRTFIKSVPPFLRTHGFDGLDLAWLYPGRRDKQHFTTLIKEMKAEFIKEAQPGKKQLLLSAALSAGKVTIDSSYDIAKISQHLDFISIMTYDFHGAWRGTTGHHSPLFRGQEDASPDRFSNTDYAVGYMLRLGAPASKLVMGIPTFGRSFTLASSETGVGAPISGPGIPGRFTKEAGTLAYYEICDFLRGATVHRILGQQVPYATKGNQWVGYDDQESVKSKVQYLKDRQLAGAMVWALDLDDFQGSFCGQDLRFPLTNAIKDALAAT
Chain of Avaren (Actinomycete K97) (chain, as listed by the source): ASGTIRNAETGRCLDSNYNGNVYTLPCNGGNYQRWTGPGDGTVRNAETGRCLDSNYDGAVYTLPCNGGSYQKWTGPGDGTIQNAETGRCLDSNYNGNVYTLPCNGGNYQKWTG
Chain of Neurocan (Homo sapiens), O14594 (O14594 other isoform, or with tags, fused parts or gaps): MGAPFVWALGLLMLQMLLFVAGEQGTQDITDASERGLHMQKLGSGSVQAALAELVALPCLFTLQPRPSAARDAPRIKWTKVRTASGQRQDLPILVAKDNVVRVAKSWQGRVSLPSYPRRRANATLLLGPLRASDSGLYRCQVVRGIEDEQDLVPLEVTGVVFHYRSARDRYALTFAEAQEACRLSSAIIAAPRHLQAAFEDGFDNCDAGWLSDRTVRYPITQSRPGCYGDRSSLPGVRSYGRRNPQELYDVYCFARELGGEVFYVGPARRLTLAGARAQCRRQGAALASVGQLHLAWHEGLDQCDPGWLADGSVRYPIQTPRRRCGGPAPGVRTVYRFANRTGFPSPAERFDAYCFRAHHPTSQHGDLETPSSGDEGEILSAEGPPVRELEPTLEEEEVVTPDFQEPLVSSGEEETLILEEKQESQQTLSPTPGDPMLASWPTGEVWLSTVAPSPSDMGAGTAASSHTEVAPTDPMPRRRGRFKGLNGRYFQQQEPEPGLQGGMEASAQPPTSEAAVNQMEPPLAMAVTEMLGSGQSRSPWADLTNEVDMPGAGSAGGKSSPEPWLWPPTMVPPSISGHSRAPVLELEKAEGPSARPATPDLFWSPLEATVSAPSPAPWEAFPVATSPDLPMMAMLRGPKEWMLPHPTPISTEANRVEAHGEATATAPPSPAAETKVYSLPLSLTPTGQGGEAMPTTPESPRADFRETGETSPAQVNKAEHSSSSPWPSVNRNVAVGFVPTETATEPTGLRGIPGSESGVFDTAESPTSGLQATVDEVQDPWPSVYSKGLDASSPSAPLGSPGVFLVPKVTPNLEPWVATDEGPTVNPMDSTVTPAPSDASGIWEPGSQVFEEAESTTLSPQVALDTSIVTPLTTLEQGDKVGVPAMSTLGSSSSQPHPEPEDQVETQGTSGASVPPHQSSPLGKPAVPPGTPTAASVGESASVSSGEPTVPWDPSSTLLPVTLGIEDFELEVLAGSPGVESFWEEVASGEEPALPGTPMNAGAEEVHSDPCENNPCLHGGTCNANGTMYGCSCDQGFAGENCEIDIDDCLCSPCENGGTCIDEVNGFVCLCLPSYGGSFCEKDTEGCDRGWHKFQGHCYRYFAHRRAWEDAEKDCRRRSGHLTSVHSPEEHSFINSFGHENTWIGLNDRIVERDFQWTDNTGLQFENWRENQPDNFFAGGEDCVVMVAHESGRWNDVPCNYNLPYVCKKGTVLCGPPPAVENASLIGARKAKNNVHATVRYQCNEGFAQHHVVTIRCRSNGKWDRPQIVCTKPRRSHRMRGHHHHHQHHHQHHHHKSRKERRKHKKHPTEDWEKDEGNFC
Chain of CHT (Homo sapiens) (chain, as listed by the source): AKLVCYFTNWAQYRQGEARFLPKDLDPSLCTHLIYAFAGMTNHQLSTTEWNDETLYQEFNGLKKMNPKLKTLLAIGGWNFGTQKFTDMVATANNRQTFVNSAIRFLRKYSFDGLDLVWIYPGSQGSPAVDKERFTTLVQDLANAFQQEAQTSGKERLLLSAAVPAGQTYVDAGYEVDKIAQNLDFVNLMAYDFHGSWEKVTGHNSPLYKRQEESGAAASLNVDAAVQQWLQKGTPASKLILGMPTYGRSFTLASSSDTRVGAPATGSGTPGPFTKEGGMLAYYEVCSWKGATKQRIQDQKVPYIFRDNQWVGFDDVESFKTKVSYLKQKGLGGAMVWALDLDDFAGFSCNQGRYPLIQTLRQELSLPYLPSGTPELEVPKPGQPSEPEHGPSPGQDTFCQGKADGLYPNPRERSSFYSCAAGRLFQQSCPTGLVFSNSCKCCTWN
Chain of wLAT-1A (Homo sapiens), Q01650 (Q01650 whole entry): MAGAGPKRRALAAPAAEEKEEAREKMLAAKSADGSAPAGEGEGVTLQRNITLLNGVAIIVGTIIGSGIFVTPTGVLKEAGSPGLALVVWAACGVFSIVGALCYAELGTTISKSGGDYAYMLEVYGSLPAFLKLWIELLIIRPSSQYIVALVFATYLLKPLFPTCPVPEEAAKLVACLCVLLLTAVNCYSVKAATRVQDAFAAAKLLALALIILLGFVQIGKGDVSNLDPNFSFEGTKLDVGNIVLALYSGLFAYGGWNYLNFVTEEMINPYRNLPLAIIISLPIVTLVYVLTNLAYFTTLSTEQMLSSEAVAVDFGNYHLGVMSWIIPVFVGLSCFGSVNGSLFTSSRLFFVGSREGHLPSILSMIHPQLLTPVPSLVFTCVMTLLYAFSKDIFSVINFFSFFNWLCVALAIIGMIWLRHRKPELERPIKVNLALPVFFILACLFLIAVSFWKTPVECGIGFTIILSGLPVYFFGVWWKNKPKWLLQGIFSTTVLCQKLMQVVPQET
Chain of Regenerating Gene IV (Homo sapiens), Q9BYZ8 (Q9BYZ8 whole entry, looked up): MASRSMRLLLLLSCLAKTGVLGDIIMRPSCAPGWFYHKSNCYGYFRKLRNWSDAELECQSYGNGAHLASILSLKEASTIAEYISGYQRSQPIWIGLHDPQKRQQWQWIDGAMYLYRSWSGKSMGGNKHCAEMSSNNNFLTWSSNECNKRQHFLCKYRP
Chain of C3b (Homo sapiens), P01024 (P01024 23-667): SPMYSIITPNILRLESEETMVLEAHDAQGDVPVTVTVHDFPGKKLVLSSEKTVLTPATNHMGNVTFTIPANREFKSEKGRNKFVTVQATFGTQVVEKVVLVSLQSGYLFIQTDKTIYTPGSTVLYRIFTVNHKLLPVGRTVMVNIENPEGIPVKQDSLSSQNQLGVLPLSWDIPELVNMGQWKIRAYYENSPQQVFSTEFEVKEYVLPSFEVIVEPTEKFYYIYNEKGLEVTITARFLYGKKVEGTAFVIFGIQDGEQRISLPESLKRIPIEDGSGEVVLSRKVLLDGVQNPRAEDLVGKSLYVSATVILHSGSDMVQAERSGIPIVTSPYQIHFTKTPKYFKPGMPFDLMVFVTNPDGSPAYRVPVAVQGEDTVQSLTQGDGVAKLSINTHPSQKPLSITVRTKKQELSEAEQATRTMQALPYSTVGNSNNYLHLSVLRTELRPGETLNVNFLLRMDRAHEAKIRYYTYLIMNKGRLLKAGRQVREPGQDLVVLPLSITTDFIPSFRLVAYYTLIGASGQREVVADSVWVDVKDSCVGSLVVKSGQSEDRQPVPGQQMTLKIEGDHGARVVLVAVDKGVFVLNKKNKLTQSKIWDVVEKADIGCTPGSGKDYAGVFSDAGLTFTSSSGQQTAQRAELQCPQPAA
Chain of SRLC (Mus musculus), Q8VIF6 (Q8VIF6 other isoform, or with tags, fused parts or gaps): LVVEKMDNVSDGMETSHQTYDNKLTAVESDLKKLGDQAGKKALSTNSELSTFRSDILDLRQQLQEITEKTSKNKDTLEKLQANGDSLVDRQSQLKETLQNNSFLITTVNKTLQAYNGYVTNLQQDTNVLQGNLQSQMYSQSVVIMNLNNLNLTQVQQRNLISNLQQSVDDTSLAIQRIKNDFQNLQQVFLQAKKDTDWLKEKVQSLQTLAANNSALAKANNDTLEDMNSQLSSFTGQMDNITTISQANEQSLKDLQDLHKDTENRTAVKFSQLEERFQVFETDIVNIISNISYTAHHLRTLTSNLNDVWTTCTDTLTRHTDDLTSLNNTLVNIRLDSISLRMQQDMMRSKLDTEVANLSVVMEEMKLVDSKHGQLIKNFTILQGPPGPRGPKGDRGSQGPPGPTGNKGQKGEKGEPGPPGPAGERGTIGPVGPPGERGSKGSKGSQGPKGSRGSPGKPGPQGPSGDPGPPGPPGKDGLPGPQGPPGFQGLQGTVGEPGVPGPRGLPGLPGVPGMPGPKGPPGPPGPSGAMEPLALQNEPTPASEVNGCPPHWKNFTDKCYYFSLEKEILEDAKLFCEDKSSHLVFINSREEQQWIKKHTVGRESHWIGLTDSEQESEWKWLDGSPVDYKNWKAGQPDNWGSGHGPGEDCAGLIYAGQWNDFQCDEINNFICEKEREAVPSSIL
Chain of Aggrecan (Rattus norvegicus), NP_071526 (chain, as listed by the source): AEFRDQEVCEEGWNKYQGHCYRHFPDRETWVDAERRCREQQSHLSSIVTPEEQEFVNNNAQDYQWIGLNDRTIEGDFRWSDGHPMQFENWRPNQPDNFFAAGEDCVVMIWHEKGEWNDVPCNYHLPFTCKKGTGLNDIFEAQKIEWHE

As for Aggrecan (Rattus norvegicus), NP_071526, the “glycan array binding signal (z-score)” value in [1] is 0.018.
Turning to C3b (Homo sapiens), P01024, the “glycan array binding signal (z-score)” value was found to be 7.72 in experiment [2] and 2.75 in experiment [1].
In the case of Neurocan (Homo sapiens), O14594, the entries for the “glycan array binding signal (z-score)” value (in experiment [3]; with GlcNAc(b1-3)Gal; in experiment [4]) were -1.33, -0.097 and -0.99, respectively.
With MpAFP RI GFP (Marinomonas primoryensis), the “glycan array binding signal (z-score)” value in [5] was 2.86; in experiment [6] it was 1.29; in [7], 4.26; in experiment [8] it was 1.39; in experiment [9], -0.527.
HARE (Homo sapiens), Q8WWQ8: the “glycan array binding signal (z-score)” value in the experiment with Kdn(a2-3)Gal(b1-3)GlcNAc is -0.646.
Turning to Avaren (Actinomycete K97), the “glycan array binding signal (z-score)” value in experiment [6] was -0.046; in [10], -0.108; in the experiment with GlcNAc(b1-6)GalNAc it was -0.119.
In the case of SRLC (Mus musculus), Q8VIF6, the “glycan array binding signal (z-score)” value in experiment [11] is -0.205; in the experiment with Kdn(a2-3)Gal(b1-3)GlcNAc it was -0.229.
As for Siglec-8 (Homo sapiens), Q9NYZ4, the “glycan array binding signal (z-score)” value was 0.434 in experiment [6]; 0.693 in [12]; -0.017 in experiment [13]; -0.111 in experiment [4]; -0.467 in experiment [1] (mutation: R125K).
On to 6RG (Lolium perenne), for which the “glycan array binding signal (z-score)” value in [11] was -0.272.
Take CHI3L1 (Homo sapiens), P36222: the “glycan array binding signal (z-score)” value in experiment [9] was 15.6; in experiment [4], 14.5; in the experiment with GlcNAc3Prop(b1-4)GlcNAc, -0.044.
On to “Regenerating Gene IV (Homo sapiens), Q9BYZ8”, for which the “glycan array binding signal (z-score)” value in the experiment on GlcNAc(b1-3)Gal was -0.345; in the experiment with GlcNAc3Prop(b1-4)GlcNAc it was -0.463.
For PILRb (Mus musculus), Q2YSF2, the “glycan array binding signal (z-score)” value in experiment [3] was -0.214; in experiment [4], -0.432; in the experiment with GlcNAc(b1-6)GalNAc, -0.025.
For PILRa (Mus musculus), Q2YSF3, the “glycan array binding signal (z-score)” value is -0.314 in [14], -0.331 with GlcNAc3Prop(b1-4)GlcNAc and 0.098 in [15].
Regarding wLAT-1A (Homo sapiens), Q01650, the “glycan array binding signal (z-score)” value is -0.411 in the experiment on GlcNAc(b1-3)Gal(b1-4)Glc, 0.369 in the experiment with GlcNAc(b1-6)GalNAc and 0.213 in the experiment on GlcNAc3Prop(b1-4)GlcNAc.
In the case of CHT (Homo sapiens), the “glycan array binding signal (z-score)” value was 11.9 in experiment [9] (mutation: D138V, E140I); 8.66 in experiment [4] (mutation: D138V, E140I); -0.105 with Kdn(a2-3)Gal(b1-3)GlcNAc (mutation: D138V, E140I).
